Assay outcomes: PubChem, National Center for Advancing Translational Sciences (NCATS)
Shown are actives, neighbours in structure and some others; about 10% of the full set was active somewhere.
JMJD2A Tudor: JMJD2A Tudor domain (human) inhibition; AlphaScreen JMJD2A-Tudor / H3K4me3 peptide binding; hit rate 4.4% among 390,000; Potency, µM (series often up to 114 µM), for the others: at the top dose activity change, negative = inhibition, hits mostly inhibitors; O75164; further: potency means the concentration at half of the fitted maximal effect; on the % scale 0 is the no-effect control and ±100 the full control effect; nearly all actives have a fitted effect of over 50% in size
Target sequence (O75164 whole entry, looked up, the tested form may be a part): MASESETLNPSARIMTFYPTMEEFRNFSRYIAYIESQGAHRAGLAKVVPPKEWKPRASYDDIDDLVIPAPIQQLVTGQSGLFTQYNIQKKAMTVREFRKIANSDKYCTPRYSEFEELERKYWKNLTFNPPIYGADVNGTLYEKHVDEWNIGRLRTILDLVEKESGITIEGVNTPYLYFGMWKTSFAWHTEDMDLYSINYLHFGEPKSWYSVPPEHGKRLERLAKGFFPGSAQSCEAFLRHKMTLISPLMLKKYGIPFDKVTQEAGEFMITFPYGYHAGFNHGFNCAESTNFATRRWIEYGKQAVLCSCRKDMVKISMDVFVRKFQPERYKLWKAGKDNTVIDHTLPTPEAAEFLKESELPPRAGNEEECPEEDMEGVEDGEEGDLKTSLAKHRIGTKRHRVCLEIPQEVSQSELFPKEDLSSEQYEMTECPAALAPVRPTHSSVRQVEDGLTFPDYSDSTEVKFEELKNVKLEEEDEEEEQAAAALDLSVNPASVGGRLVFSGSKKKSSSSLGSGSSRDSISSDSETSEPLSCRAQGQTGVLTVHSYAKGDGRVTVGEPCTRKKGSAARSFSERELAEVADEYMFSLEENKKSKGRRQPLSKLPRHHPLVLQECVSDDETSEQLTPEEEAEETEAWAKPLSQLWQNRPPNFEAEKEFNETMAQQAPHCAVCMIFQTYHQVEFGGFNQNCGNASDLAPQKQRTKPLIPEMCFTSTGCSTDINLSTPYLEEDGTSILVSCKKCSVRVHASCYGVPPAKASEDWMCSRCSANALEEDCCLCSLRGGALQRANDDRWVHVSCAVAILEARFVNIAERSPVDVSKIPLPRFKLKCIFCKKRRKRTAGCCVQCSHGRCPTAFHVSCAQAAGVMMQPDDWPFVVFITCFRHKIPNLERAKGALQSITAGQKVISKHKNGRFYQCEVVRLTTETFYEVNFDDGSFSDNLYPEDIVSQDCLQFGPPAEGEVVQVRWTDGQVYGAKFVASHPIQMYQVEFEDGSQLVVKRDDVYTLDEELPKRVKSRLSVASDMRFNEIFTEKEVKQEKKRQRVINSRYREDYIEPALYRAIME
Six1-Eya2 inh: Six1/Eya2 interaction inhibition; Q15475+O00167; AlphaScreen GST-Six1/His-Eya2 binding, biochemical; stronger effect = lower value; activity change, % (concentration not given with the values); hit rate 0.56% among 360,000; in the data active means activity change below about -65%; inconclusive means mostly about -30% to -63%; further: on the % scale 0 is the no-effect control and ±100 the full control effect
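Six1/Eya2 binding was read as AlphaScreen signal after compounds were pinned into GST-Six1 plus His-tagged Eya2 (5X stock 250/500 nM) in pH 8.0 Tris/NaCl/TCEP buffer, beads added, then incubated 1 h, 37 C, dark.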
CtBP-E1A inh: CtBP/E1A binding inhibition | AlphaScreen GST-E1A/His-CtBP binding, 1536-well; stronger effect = lower value | activity change, % (test concentration not listed) | hit rate 0.49% among 340,000; in the data active means activity change below about -65%; inconclusive means mostly about -30% to -63%; further: on the % scale 0 is the no-effect control and ±100 the full control effect
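Protein mix (5X: 125 nM each GST-E1A, His-CtBP) was incubated with pinned compound 2 h at 37 deg C in dark, in 50 mM Tris pH 8.0 buffer with 300 mM NaCl. Glutathione donor and nickel acceptor beads followed; AlphaScreen signal read after 1 h.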
HP1b binding inh: inhibitors of HP1-beta chromodomain binding to methylated histone tails; P83916; AlphaScreen HP1-beta / biotin-H3K9me3 peptide binding; Potency, µM (highest dose often 114 µM), without a hit: top-dose activity change, negative = inhibition, hits mostly inhibitors; hit rate 0.56% among 390,000; AID 540317; further: potency means the concentration at half of the fitted maximal effect; nearly all actives have a fitted effect of over 70% in size
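HP1-beta protein (50 nM final) preincubated 30 min at room temperature with biotinylated H3(1-18)K9me3 peptide (50 nM) in PBS pH 7.4, 0.01% Tween-20, then compound added for 30 min. AlphaScreen streptavidin donor/nickel chelate acceptor beads (10 ug/mL final), 30 min dark, luminescence read.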
G9a block: inhibitors of human histone lysine methyltransferase G9a; Q96KQ7; G9a H3K9 monomethylation, AlphaScreen, 2 h; Potency, µM (top dose mostly 102 µM), without a hit: at the highest dose activity, negative = inhibition, hits mostly inhibitors; hit rate 8.8% among 350,000; AID 504332; further: potency means the concentration at half of the fitted maximal effect; on the % scale 0 is the no-effect control and ±100 the full control effect; nearly all actives have a fitted effect of over 75% in size
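AlphaScreen read-out: biotin-H3K9 peptide (500 nM) methylation by 20 nM enzyme with 20 uM SAM, 2 h at room temperature after 15 min compound preincubation; anti-monomethyl H3K9 antibody plus donor/acceptor beads, 10 min dark.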
BAZ2B block: inhibitors of human BAZ2B bromodomain. Q9UIF8. Potency, µM (series often up to 114 µM), for inactives: top-dose activity change, negative = inhibition, hits mostly inhibitors. AID 504333. hit rate 4.4% among 360,000. AlphaScreen BAZ2B-H3K14Ac peptide displacement; further: potency means the concentration at half of the fitted maximal effect; on the % scale 0 is the no-effect control and ±100 the full control effect; nearly all actives have a fitted effect of over 60% in size
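Compounds, titrated to a top concentration of 110 uM, were incubated 30 min at room temperature with preformed BAZ2B/acetyl-K14 H3 peptide complex (50 nM each). Proximity signal was measured by AlphaScreen after 20 min with beads.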
* marks the source's active call; other numbers are inactive results; ? = inconclusive; . = not tested or not shown; ! = repeats disagree; [ ] = remark or other dose. Unless noted, the call rests on the fitted dose curve; in most records, active means well fitted inhibition curve with a large enough effect; inconclusive means small, poorly fitted or top-dose-only effect; inactive means no such curve, though single readings can be large or run the other way.

SMILES	JMJD2A Tudor	Six1-Eya2 inh	CtBP-E1A inh	HP1b binding inh	G9a block	BAZ2B block
O=c1[nH]c(-c2ccc(Cl)cc2)cs1	-18.9%	5.5	-11.2	-13.4%	-8.8%	.
CC1(C)CC(=O)C2=C(C1)NC(SCC(=O)Nc1ccccc1)=C(C#N)C21CCCCC1	-5.3%	-1.3	0.1	23.5%	?	-0.4%
O=C1CCN(C(=O)CSc2ccc(Cl)cc2)N1	?	-1.1	6.2	18.2%	14.1µM*	50.1µM*
CC(Oc1ccccc1)C(=O)Nc1nc(-c2ccccn2)cs1 (stereo not given)	20µM*	-67.5*	-86.6*	15.9%	50.1µM*	39.8µM*
Cc1ccc(NC(=O)CN2C=NS(=O)(=O)c3ccccc32)c(C)c1	-27.7%	.	.	-9.1%	-2.3%[59 µM]	-0.6%
C#CCOCCOCCOCCNc1nc(N2CCN(C(=O)[C@H]([C@@H](C)CC)n3cc(CCCN=C(N)N)nn3)CC2)nc(N2CCN(C(=O)[C@H](CCCCN)n3cc(CCCC)nn3)CC2)n1	-31.0%	-7.3	.	17.3%	?	-38.1%
COC(=O)c1ccccc1NC(=O)C1(c2cccs2)CCOCC1	?	.	.	56.7%	-13.4%[59 µM]	22.6%
CCN1CCN(Cc2nc3cc(NC(=O)c4ccccc4[N+](=O)[O-])ccc3n2CC)CC1	-1.0%	.	.	25.7%	-7.5%[59 µM]	-14.8%
COc1ccc(N=C2S/C(=C\c3cc(C)n(C)c3C)C(=O)N2CC(C)C)cc1	39.8µM*	?	-24.4	?	-11.9%[12.7 µM]	?
O=C(CNCCc1ccc(F)cc1)Nc1cc(F)ccc1F	28.2µM*	9.4	8.9	-5.9%	?	20µM*
Cc1cccc(NC(=O)CN2C(=O)C(c3ccc(F)cc3)=NC23CCCCCC3)c1C	-13.8%	.	.	28.9%	9.4%[59 µM]	-2.9%
COC(=O)c1ccc(-n2c(C)cc(C(=O)COC(=O)C3=COCCO3)c2C)cc1	-18.9%	-4.0	-12.4	-1.8%	.	.
COc1ccc(-c2csc(NC(=O)CN3C(=O)NC4(CCCC4)C3=O)n2)cc1	-3.4%	-2.1	-15.2	15.0%	-28.2%	-5.1%
COc1cccc(CNC(=O)c2c(O)nc3ccccn3c2=O)c1	-12.0%	.	.	17.3%	?	-0.3%
COc1ccc(-c2nn3c(-c4cccc(C)c4)nnc3s2)cc1OC	-17.7%	-21.8	-18.8	41.3%	.	.
Cc1ccc(N2C(=O)CC(N(O)C3CC(=O)N(c4ccc(C)cc4)C3=O)C2=O)cc1 (stereo not given)	-34.3%	-3.3	0.7	8.8%	?	-18.4%
NS(=O)(=O)c1ccc(CNC(=O)c2ccccn2)cc1	3.7%[11.4 µM]	-2.6	4.5	56.2%	5.0%[59 µM]	79.4µM*
O=C(Nc1cnc(N2CCN(c3ccccc3)CC2)c(C(=O)O)c1)c1cccs1	79.4µM*	.	.	-9.0%	?	50.1µM*
CN(C)c1ccc(N=Nc2ccccc2C(=O)OCC(=O)NCC2CCCCC2)cc1	7.94µM*	-74.1*	-67.6*	?	7.94µM*	8.91µM*
CC(/C=C/c1ccco1)=N\NC(=O)c1cccnc1	-24.4%	-6.7	1.7	9.8%	50.1µM*	-7.5%
COc1ccccc1C(C)Nc1ccc(S(=O)(=O)N2CCN(C)CC2)cc1[N+](=O)[O-] (stereo not given)	35.5µM*	?	.	?	?	39.8µM*
CC(=O)Nc1cccc(/C(C)=N/Nc2ccc(S(=O)(=O)Nc3ccccc3C(=O)O)cc2[N+](=O)[O-])c1	35.5µM*	-11.1	2.4	?	.	.
COc1ccc(-c2nc3cnc(OC)nc3n(CCC#N)c2=O)cc1	.	.	.	.	16.5%[0.501 µM]	.
O=C(NNc1ccccc1F)C1CCC1	-12.6%	3.9	7.7	61.3%	50.1µM*	-5.3%
CC(C)CCNc1c(-c2cccs2)nc2ccccn12	-13.9%	-0.1	-4.8	24.2%	44.7µM*	-30.2%
O=c1cc(CS(=O)(=O)c2ccccc2)nc(-c2ccncc2)[nH]1	-0.8%[11.4 µM]	11.8	.	15.8%	30.1%	-12.2%
COc1ccc(CC(N)c2csc(Nc3cnccn3)n2)cc1 (stereo not given)	.	?	-74.7*	.	.	.
CSc1cccc(N2CC(C(=O)N3CCN(S(=O)(=O)c4ccccc4Cl)CC3)CC2=O)c1 (stereo not given)	-15.6%	0.0	.	28.3%	.	.
